Calls of active or inactive are those of the source. Calls follow the shape of the full dose curve.
Assay: qHTS drug screen for cell cycle checkpoint inhibitors in PARPi-resistant BRCA-mutant ovarian cancer cell lines. (AID 1963452)
Conditions: PEO1/OlaR viability, CellTiter-Glo luminescence, 96 h
In short: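 PEO1, PEO4 and PEO1/OlaR ovarian cancer cells, 600 per well, exposed 96 h at 37C to a dilution series. Viability read by CellTiter-Glo luminescence, normalized to DMSO and empty wells; activity summarized as Z-AUC.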
Potency is read from the fitted curve at half-maximal effect.

Compound | Potency
COc1ccc(C=Cc2cc(OC)c(OC)c(OC)c2)cc1NC(=O)[C@H](N)CO | 54.9 nM (active)
CC(C)C[C@H](NC(=O)CNC(=O)c1cc(Cl)ccc1Cl)B1OC(=O)CC(CC(=O)O)(C(=O)O)O1 (stereo partly specified) | 43.6 nM (active)
COC[C@H](NC(=O)c1cnc(C)s1)C(=O)N[C@@H](COC)C(=O)N[C@@H](Cc1ccccc1)C(=O)[C@@]1(C)CO1 | 138 nM (active)
COc1cc([C@@H]2c3cc4c(cc3[C@H](O)[C@H]3COC(=O)[C@@H]23)OCO4)cc(OC)c1OC | 1230 nM (active)
CCC(C(=O)O)C1CCC(C)C(C(C)C(O)C(C)C(=O)C(CC)C2OC3(C=CC(O)[C@@]4(CC[C@](C)(C5CC[C@@](O)(CC)C(C)O5)O4)O3)C(C)CC2C)O1 (stereo partly specified) | 1380 nM (active)
N#CNC(=NCCCCCCOc1ccc(Cl)cc1)Nc1ccncc1 | 34.7 nM (active)
